For 6 compounds, outcome and AC50 results are on record in PubChem BioAssay (EPA / NIEHS).

Molecules are shown by their SMILES. Active and inactive are the calls of the source. The calls were made as follows: active = hit-call score of the fitted dose curve at least 0.9, where 1 is the maximum; inactive = score below 0.9.

Settings in all cases: mRNA level, 48 h; actives raise or lower the signal
Read-out in assay [1]: Apoptosis regulator Bcl-2 (Homo sapiens) (UniProt P10415)
Put plainly: LTEA_HepaRG_BCL2: Life Technologies and Expression Analysis (LTEA) Assay for Bcl-2 gene using HepaRG (AID 2283475). In outline:
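Plated human HepaRG cells are exposed to test chemicals for 48 h across eight concentrations from 100 uM downward in half-log steps (0.5% DMSO). BCL2 expression is then measured by qRT-PCR with housekeeping normalisation and fitted bidirectionally against vehicle.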

Read-out in assay [2]: Bcl-2 (BID) gene, BID (gene 637)
The assay is described as follows: LTEA_HepaRG_BID: Life Technologies and Expression Analysis (LTEA) Assay for Bcl-2 (BID) gene using HepaRG (AID 2283476). Summed up: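 Cells are plated, cultured 48 h, switched to serum-free induction medium, then dosed 48 h (100 uM top, half-log steps, 0.5% DMSO). RNA is isolated and BID expression read by qRT-PCR.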

Read-out in assay [3]: Caspase-3 (Homo sapiens) (UniProt P42574)
Put plainly: LTEA_HepaRG_CASP3: Life Technologies and Expression Analysis (LTEA) Assay for cysteine-aspartic acid protease (CASP3) using HepaRG (AID 2283477). In outline:
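In HepaRG liver cells dosed for 48 h at up to 100 uM (eight-point, duplicate), CASP3 expression changes are scored by qRT-PCR. Activity is fitted in both directions with 0.5% DMSO as baseline.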

Read-out in assay [4]: Cytochrome P450 (CYP24A1), CYP24A1 (gene 1591)
The assay is described as follows: LTEA_HepaRG_CYP24A1: Life Technologies and Expression Analysis (LTEA) Assay for Cytochrome P450 (CYP24A1) using HepaRG (AID 2283478). In outline: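 Human liver HepaRG cultures receive each chemical for 48 h across an eight-point half-log series topping at 100 uM in 0.5% DMSO. Induction or suppression of CYP24A1 mRNA is scored relative to vehicle after housekeeping-gene normalization.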

Read-out in assay [5]: Cytochrome P450 (CYP1A2), CYP1A2 (gene 1544)
The assay is described as follows: LTEA_HepaRG_CYP1A2: Life Technologies and Expression Analysis (LTEA) Assay for Cytochrome P450 (CYP1A2) using HepaRG (AID 2283479). Summed up: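 Assesses CYP1A2 mRNA in human HepaRG liver cells after 48 h chemical exposure at up to 100 uM. Values come from qRT-PCR with bidirectional curve fitting relative to DMSO.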

Read-out in assay [6]: cysteine-aspartic acid protease (CASP8), CASP8 (gene 841)
Put plainly: LTEA_HepaRG_CASP8: Life Technologies and Expression Analysis (LTEA) Assay for cysteine-aspartic acid protease (CASP8) using HepaRG (AID 2283480). Summed up:
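qRT-PCR readout of CASP8 mRNA, normalized to three housekeeping genes, after 48 h chemical exposure of HepaRG cells; 8-point half-log series, top 100 uM, 0.5% DMSO vehicle. Bidirectional curve fitting against DMSO baseline.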

Read-out in assay [7]: Cytochrome P450 (CYP2B6), CYP2B6 (gene 1555)
The assay is described as follows: LTEA_HepaRG_CYP2B6: Life Technologies and Expression Analysis (LTEA) Assay for Cytochrome P450 (CYP2B6) using HepaRG (AID 2283481). Summed up: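 Using 48 h treatment of HepaRG cells in serum-free induction medium, concentrations spanned half-log steps from 100 uM in 0.5% DMSO vehicle. CYP2B6 mRNA induction or loss is scored by qRT-PCR against DMSO.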

Read-out in assay [8]: Cytochrome P450 2C19 (Homo sapiens) (UniProt P33261)
Put plainly: LTEA_HepaRG_CYP2C19: Life Technologies and Expression Analysis (LTEA) Assay for CYP2C19 using HepaRG (AID 2283482). Summed up:
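Human HepaRG liver cells received test chemicals for 48 h (highest 100 uM, half-log dilutions in 0.5% DMSO). CYP2C19 mRNA induction or loss is read by multiplexed qRT-PCR and fitted in both directions versus vehicle.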

Read-out in assay [9]: CYP2C8 (gene 1558)
Put plainly: LTEA_HepaRG_CYP2C8: Life Technologies and Expression Analysis (LTEA) Assay for CYP2C8 using HepaRG (AID 2283483). Summed up:
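HepaRG (human liver line), 48 h chemical exposure, 8-pt half-log series from 100 uM, 0.5% DMSO vehicle. Readout: CYP2C8 transcript by qRT-PCR, housekeeping-normalized. Bidirectional fit vs DMSO baseline.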

Read-out in assay [10]: CYP2C9 (gene 1559)
The assay is described as follows: LTEA_HepaRG_CYP2C9: Life Technologies and Expression Analysis (LTEA) Assay for CYP2C9 using HepaRG (AID 2283484). Summed up: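 HepaRG, 48 h dosing, 8-pt half-log series, top 100 uM, 0.5% DMSO vehicle. Read-out: CYP2C9 transcript by TaqMan qRT-PCR, housekeeping-normalized (ACTB/GAPDH/POLR2A). Gain or loss fitted vs DMSO baseline.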

Read-out in assay [11]: CYP4A11 (gene 1579)
The assay is described as follows: LTEA_HepaRG_CYP4A11: Life Technologies and Expression Analysis (LTEA) Assay for CYP4A11 using HepaRG (AID 2283486). In outline: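 Readout is CYP4A11 mRNA induction or suppression (qRT-PCR, ACTB/GAPDH/POLR2A normalization) in human HepaRG cells after 48 h chemical treatment, concentrations to 100 uM in 0.5% DMSO, fitted bidirectionally against vehicle.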

Read-out in assay [12]: Cytochrome P450 3A4 (Homo sapiens) (UniProt P08684)
The assay is described as follows: LTEA_HepaRG_CYP3A4: Life Technologies and Expression Analysis (LTEA) Assay for CYP3A4 using HepaRG (AID 2283487). Summed up:
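HepaRG, 48 h exposure, 8-pt CRC from 100 uM (half-log), 0.5% DMSO, duplicates; serum-free induction medium. Readout: CYP3A4 mRNA, qRT-PCR, ACTB/GAPDH/POLR2A normalization. Bidirectional fit vs DMSO.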

Read-out in assay [13]: DNA damage-inducible transcript 3 (DDIT3), DDIT3 (gene 1649)
Put plainly: LTEA_HepaRG_DDIT3: Life Technologies and Expression Analysis (LTEA) Assay for DNA damage-inducible transcript 3 (DDIT3) using HepaRG (AID 2283488). Summed up:
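Cells are human HepaRG liver cells treated for 48 h with eight half-log concentrations up to 100 uM in 0.5% DMSO. Transcript levels come from qRT-PCR normalized to three housekeeping genes, with activity fitted in both directions relative to vehicle.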

Read-out in assay [14]: Pro-epidermal growth factor (Homo sapiens) (UniProt P01133)
Put plainly: LTEA_HepaRG_EGF: Life Technologies and Expression Analysis (LTEA) Assay for Epidermal growth factor (EGF) using HepaRG (AID 2283489). In outline: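 EGF expression changes in human HepaRG cells are scored by bidirectional fitting relative to 0.5% DMSO controls. Chemicals are tested at eight half-log concentrations up to 100 uM for 48 h in serum-free induction medium.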

Read-out in assay [15]: Early growth response protein 1 (EGR1) transcription factor, EGR1 (gene 1958)
The assay is described as follows: LTEA_HepaRG_EGR1: Life Technologies and Expression Analysis (LTEA) Assay for Early growth response protein 1 (EGR1) transcription factor using HepaRG (AID 2283490). Summed up:
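HepaRG, 48 h exposure, 8-pt half-log series from 100 uM, 0.5% DMSO vehicle; EGR1 transcript by TaqMan qRT-PCR (Fluidigm array), housekeeping-normalized; bidirectional fit relative to DMSO baseline.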

Read-out in assay [16]: Ezrin (EZR), EZR (gene 7430)
Put plainly: LTEA_HepaRG_EZR: Life Technologies and Expression Analysis (LTEA) Assay for Ezrin (EZR) using HepaRG (AID 2283491). In outline:
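Read-out is EZR transcript level by qRT-PCR, normalized to three housekeeping genes and fitted bidirectionally against the DMSO control. Human HepaRG cells received test chemicals for 48 h at eight half-log concentrations up to 100 uM in 0.5% DMSO.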

Read-out in assay [17]: CYP3A5 (gene 1577)
Put plainly: LTEA_HepaRG_CYP3A5: Life Technologies and Expression Analysis (LTEA) Assay for CYP3A5 using HepaRG (AID 2283493). In outline: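 Human HepaRG hepatic cells receive 48 h chemical treatment at eight concentrations (half-log steps from 100 uM) in 0.5% DMSO. Expression of CYP3A5 is quantified by Fluidigm qRT-PCR and normalized to three reference genes.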

Read-out in assay [18]: Fatty Acid-Binding Protein 1 (FABP1), FABP1 (gene 2168)
The assay is described as follows: LTEA_HepaRG_FABP1: Life Technologies and Expression Analysis (LTEA) Assay for Fatty Acid-Binding Protein 1 (FABP1) using HepaRG (AID 2283494). In outline: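 qRT-PCR readout of FABP1 transcript (normalized to three housekeeping genes) after 48 h chemical exposure of HepaRG cells; eight concentrations, half-log steps, max 100 uM, 0.5% DMSO vehicle; gain or loss fitted relative to DMSO baseline.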

Cytochrome P450 2C19 (Homo sapiens), sequence (P33261 whole entry, looked up): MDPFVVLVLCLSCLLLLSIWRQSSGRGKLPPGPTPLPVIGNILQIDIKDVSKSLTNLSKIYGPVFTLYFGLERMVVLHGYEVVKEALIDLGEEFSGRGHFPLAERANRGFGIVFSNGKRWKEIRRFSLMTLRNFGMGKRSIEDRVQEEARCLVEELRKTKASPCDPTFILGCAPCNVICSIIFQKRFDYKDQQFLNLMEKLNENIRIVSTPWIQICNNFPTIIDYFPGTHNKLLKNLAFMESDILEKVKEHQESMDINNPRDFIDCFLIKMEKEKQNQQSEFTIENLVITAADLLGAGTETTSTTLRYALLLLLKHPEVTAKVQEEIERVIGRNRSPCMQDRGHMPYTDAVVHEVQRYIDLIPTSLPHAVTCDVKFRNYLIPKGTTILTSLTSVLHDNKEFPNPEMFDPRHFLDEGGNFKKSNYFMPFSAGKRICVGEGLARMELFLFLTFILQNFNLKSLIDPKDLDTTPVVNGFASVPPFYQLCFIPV
Cytochrome P450 3A4 (Homo sapiens), sequence (P08684 whole entry, looked up): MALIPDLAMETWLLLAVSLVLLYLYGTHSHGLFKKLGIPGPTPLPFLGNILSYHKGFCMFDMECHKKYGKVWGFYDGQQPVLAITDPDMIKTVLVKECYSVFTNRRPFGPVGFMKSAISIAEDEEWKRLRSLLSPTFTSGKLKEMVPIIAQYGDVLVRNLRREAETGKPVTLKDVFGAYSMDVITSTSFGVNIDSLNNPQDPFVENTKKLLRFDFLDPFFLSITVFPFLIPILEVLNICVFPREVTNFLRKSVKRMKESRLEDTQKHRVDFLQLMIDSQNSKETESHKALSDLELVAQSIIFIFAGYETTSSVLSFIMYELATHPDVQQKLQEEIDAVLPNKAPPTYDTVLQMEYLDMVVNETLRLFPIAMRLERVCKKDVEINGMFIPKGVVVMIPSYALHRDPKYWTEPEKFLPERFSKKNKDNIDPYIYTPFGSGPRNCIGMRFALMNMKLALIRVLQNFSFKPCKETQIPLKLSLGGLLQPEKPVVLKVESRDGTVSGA
Caspase-3 (Homo sapiens), sequence (P42574 whole entry, looked up): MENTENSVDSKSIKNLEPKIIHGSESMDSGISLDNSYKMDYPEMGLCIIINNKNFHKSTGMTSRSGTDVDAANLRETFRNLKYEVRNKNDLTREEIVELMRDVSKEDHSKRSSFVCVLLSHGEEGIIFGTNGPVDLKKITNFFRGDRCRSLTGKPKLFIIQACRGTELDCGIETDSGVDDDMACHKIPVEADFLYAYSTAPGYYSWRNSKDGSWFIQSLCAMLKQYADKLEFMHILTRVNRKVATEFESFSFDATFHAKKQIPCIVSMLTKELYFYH
Apoptosis regulator Bcl-2 (Homo sapiens), sequence (P10415 whole entry, looked up): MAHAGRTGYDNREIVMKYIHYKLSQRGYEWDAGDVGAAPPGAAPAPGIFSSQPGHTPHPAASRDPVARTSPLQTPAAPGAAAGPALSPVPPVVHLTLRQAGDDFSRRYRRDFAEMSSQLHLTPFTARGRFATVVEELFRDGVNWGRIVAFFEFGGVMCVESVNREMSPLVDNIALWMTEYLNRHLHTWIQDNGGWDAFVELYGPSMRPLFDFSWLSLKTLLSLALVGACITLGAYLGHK

Regarding `CC[C@H](NC(=O)c1cc(F)ccc1NS(=O)(=O)c1cccc2cccnc12)c1ccccc1`, the result in assay [1], in [2], in assay [3], in assay [4], in assay [6] and in assay [9] was inactive. Moreover, the compound was called inactive in assay [15], in [16] and in assay [17]. In addition, the AC50 in assay [5] is 76 µM (active); in assay [7] it was 88.2 µM (active); in assay [8] it was 0.972 µM (active); in assay [10] it was 78.5 µM (active); in [11] it was 22.4 µM (active); in [12], 0.957 µM (active). The values for the AC50 in [13], in [14] and in assay [18] were 47.8 µM (active), 11.5 µM (active) and 32.3 µM (active), respectively.
Consider `CCN(Cc1cccc(S(=O)(=O)O)c1)c1ccc(C(=C2C=CC(=[N+](CC)Cc3cccc(S(=O)(=O)O)c3)C=C2)c2ccccc2S(=O)(=O)[O-])cc1`, for which the outcome in assay [1], in assay [2], in [3], in [4], in assay [5] and in assay [6] was inactive. The result in [7], in assay [8], in assay [9], in assay [10], in [11] and in assay [12] was inactive. For the same compound, the call in assay [13], in assay [14], in assay [15], in [16], in assay [17] and in assay [18] was inactive.
As to `Cc1cn([C@H]2C[C@H](N=[N+]=[N-])[C@@H](CO)O2)c(=O)[nH]c1=O`, the compound was called inactive in [1], in assay [2], in assay [3], in assay [4], in assay [5] and in assay [7]. In addition, the result in [8], in assay [9], in assay [10], in assay [11], in [12] and in assay [13] was inactive. In addition, the outcome in [14], in [15], in assay [16], in assay [17] and in [18] was inactive.
For the compound `CC(O)CC(C)(C)O` (stereo unspecified), the compound was called inactive in assay [1], in [2], in [3], in assay [4], in assay [5] and in [6]. Moreover, the compound was called inactive in assay [7], in assay [8], in assay [9], in [10], in assay [11] and in assay [12]. Moreover, the outcome in [13], in assay [14], in assay [15], in [16], in [17] and in [18] was inactive.
For `Cc1c2ccccc2c(C)c2c1ccc1ccccc12`, the AC50 in assay [1] is 78.3 µM (active); in assay [5], 85 µM (active); in assay [7] it was 50 µM (active); in [8] it was 75.9 µM (active); in assay [9] it was 37.7 µM (active); in assay [10] it was 37.2 µM (active). The AC50 is 33.2 µM (active) in assay [11]; 78.8 µM (active) in assay [12]; 33.9 µM (active) in assay [13]; 19.9 µM (active) in assay [14]; 11.9 µM (active) in [17]; 50 µM (active) in [18]. Further, the outcome in assay [2], in [3], in assay [4], in assay [15] and in assay [16] was inactive.
With `Cc1cccc2ccccc12`, the result in assay [1], in [2], in assay [3], in assay [4], in assay [5] and in assay [6] was inactive. The call in [7], in assay [8], in assay [9], in assay [10], in assay [11] and in assay [12] was inactive. Further, the result in assay [13], in assay [14], in [15], in [16], in assay [17] and in assay [18] was inactive.

What is called AC50 is the concentration giving half of the maximal activity seen.
